The test system of the test is Potassium Channel [KATP]. The test can be described thus: CYP450 and receptor off-target profile – biochemical, Ricerca HitProfilingScreen, selectivity assay for S1P4 agonist project, late-stage follow-up (AID 504400). The following applies: Ricerca radioligand binding/enzyme panel plus CYP450, at 10 µM, active compounds read high.

One compound from PubChem BioAssay AID504400 (The Scripps Research Institute Molecular Screening Center, 2011) can be followed below.

Broadly, the inhibition is how much of the control response was suppressed.

The structures appear in SMILES notation. Values without a mark were called inactive. No rule for the calls is given here.

For `Clc1ccc(OCCOc2ccc(Br)nc2Br)c(Cl)c1`, the inhibition is 20%.
